# Results from PubChem BioAssay AID602399 (Sanford-Burnham Center for Chemical Genomics, 2012).
# Among all 360,000 compounds or so, about 2,800 (0.78%) were called active. The sample holds actives, similar compounds and a random draw of the others, so the mix is not that of the screen. Values without a mark were called inactive. No stated cut-off is given here; in the data, active means inhibition above about 26%; inactive means the rest.
# System: Nicotinate-nucleotide adenylyltransferase NadD (Staphylococcus aureus N315)
# Test: S. aureus NadD enzyme activity blockers – biochemical, colorimetric, uHTS, primary screen (AID 602399)
# Conditions: purified NadD enzyme, colorimetric absorbance read-out; at 20 µM; stronger effect = higher value
row,Compound,inhibition
1,O=C(CSc1ncn[nH]1)Nc1nc(-c2cccc([N+](=O)[O-])c2)cs1,-5.15%
2,NNc1cccc(C=Cc2ccccc2)cc1=O,33.2% (active)
3,COC(=O)[C@@]1(Cc2ccc(OC)cc2)[C@H]2c3cc(C(=O)N4CCCC4)n(Cc4ccc(OC(F)(F)F)cc4)c3C[C@H]2CN1C(=O)c1ccccc1,15.7%
4,CCn1cc(C(=O)NCCCN2CCCCCC2)c(=O)c2cc(S(=O)(=O)N3CCc4ccccc4C3)ccc21,25.6% (active)
5,O=C(c1cccc(F)c1)N1CCN(c2ccc([N+](=O)[O-])c(N3CCCCC3)c2)CC1,-9.3%
6,COc1ccc(Cl)cc1C=CC=NNC(=O)c1ccncc1,9.06%
7,COc1ccc(C)cc1NC(=O)c1ccc(-c2ccc(C(C)=O)cc2)o1,-8.65%
8,CC(=O)c1c(C)[nH]c(C(=O)OCC(=O)Nc2sc3c(c2C#N)CCCC3)c1C,6.3%
9,CC1=NN(c2cccc(Cl)c2)C(=O)C12CC(C)=C(C)CS2 (stereo not given),-3.46%
10,CN(c1ccccn1)c1ncnc2[nH]ncc12,-2.6%
11,CCOc1ccc2nc(/N=C/c3nc(-c4ccccc4)oc3O)sc2c1,37% (active)
12,O=C(COc1ccc([N+](=O)[O-])cc1)Nc1cccc(C(=O)Nc2ccccc2C(=O)O)c1,-2.45%
13,Cc1ccc(NC(=O)CCNC(=O)c2ccc([N+](=O)[O-])cc2)cc1S(=O)(=O)N1CCOCC1,0.847%
14,Cc1ccc(C(=O)N/C(=C\c2cn(C)c3ccccc23)C(=O)N2CCN(C)CC2)cc1,-3.04%
15,CCOC(=O)c1cccc(NC(=O)CCc2nnc3ccc(N4CCOCC4)nn23)c1,-5.9%
16,O=C1N(c2ccccc2)C(=Nc2ccccc2)SC12CC2,-4.95%
17,COc1ccccc1CCNC(=O)C1CCN(C(=O)/C=C/c2ccccc2)CC1,1.36%
18,CCOc1ccc(C(=O)NC2CCN(C(=O)Nc3ccccc3OC)CC2)cc1,2.23%
19,COc1cccc(N(CC(=O)NC2CCCCCC2)S(=O)(=O)c2ccccc2)c1,-2.69%
20,CC(C)C(=O)Nc1c2c(nn1-c1ccccc1)CSC2,-1.75%
21,CN1CCN(C(=O)/C(=C\c2ccc3c(c2)OCO3)NC(=O)c2cccs2)CC1,-6.87%
22,COCCNC(=O)C(OC(=O)c1cccs1)c1ccc(F)cc1 (stereo not given),2.74%

row,Compound,inhibition
1,O=C1C2N=NN(CC(=O)N3N=C(c4cccc5ccccc45)CC3c3ccccc3)C2C(=O)N1c1ccccc1 (stereo not given),48.5% (active)
2,COc1ccc(NC(=O)COc2ccc(C(=O)c3ccc(F)cc3)cc2)cc1S(N)(=O)=O,7.92%
3,Cc1ccc(NS(=O)(=O)c2cc3c(cc2Br)NC(=O)CO3)cc1C,-3.42%
4,O=C1CCCN2N=C(SCC(=O)Nc3ccc(Br)cc3)SC2=N1,0%
5,COc1ccc(CC(=O)Nc2sc(Cc3ccccc3)c(C)c2C(N)=O)cc1,-6.77%
6,COC(=O)/C=C\C(=O)Nc1cccc([N+](=O)[O-])c1,7.18%
7,O=C(CSc1nnc(-c2cccnc2)n1Cc1ccco1)c1ccc(Cl)c(Cl)c1,30.6% (active)
8,COCCNC(=O)CN(Cc1ccco1)C(=O)CCC(=O)Nc1nccs1,-5.06%
9,Cc1cccc(C(=O)Nc2ccc(C(=O)/C=C/c3cccs3)cc2)c1,18.5%
10,CC1CCN(C(=O)Cn2cc(C(=O)c3ccco3)c3ccccc32)CC1,3.46%
11,Cc1ccc(NS(=O)(=O)c2ccc(N/N=C/c3ccccc3OCC(=O)O)c([N+](=O)[O-])c2)c(C)c1,37.4% (active)
12,Cc1[nH]c(N)nc(=S)c1CCCNc1ccccc1,4.24%
13,Cc1ccc(N(CC(=O)NCC2CCCO2)C(=O)CNS(=O)(=O)c2ccc(Cl)cc2)cc1 (stereo not given),2.66%
14,CC(C)[C@@H]1NC(=O)c2cc([N+](=O)[O-])cc(I)c2NCCC[C@@H](C(=O)NC(CC(=O)O)C(N)=O)NC(=O)[C@H](CO)NC1=O (stereo not given in full),-2.22%
15,CC(C)(C)C1C/C(=C/c2ccco2)C(=O)/C(=C/c2ccco2)C1 (stereo not given),41.6% (active)
16,Cn1c(SCC(=O)N/N=C/c2ccc(O)c(O)c2)nc2ccccc21,-4.08%
17,Cc1c(C(=O)N(C)CCc2cnn(C)c2)oc2c(F)cccc12,-0.376%
18,CCc1nc2oc3ccccc3c(=O)c2c(=O)n1Cc1ccc(OC)cc1,2.99%
19,CCn1c(SCC(=O)N/N=C/c2ccccc2OCC(=O)O)nnc1-c1ccc(C(C)(C)C)cc1,5.5%
20,CN(C)C(=O)Cn1c(=O)n(S(=O)(=O)c2ccccc2)c2ccccc21,-0.572%
21,CCOC(=O)/C=c1\s/c(=C\c2ccc(C#N)cc2)c(=O)n1CC(=O)Nc1cccc(C)c1C,32.6% (active)
22,CCCOc1ccc(C2C(C(=O)c3ccc(C)o3)=C(O)C(=O)N2CCCn2ccnc2)cc1 (stereo not given),17.5%

row,Compound,inhibition
1,COc1ccc(NS(=O)(=O)c2ccc(O)c(C(=O)OCC(=O)NC3CCCCC3)c2)cc1,-4.71%
2,CCCCc1ccc(S(=O)(=O)NC(=O)C2(C)CCN2C(=O)c2c(C)noc2C)cc1 (stereo not given),-0.915%
3,COc1ccc(Cl)cc1-n1c(=S)sc2c(=O)n(-c3ccc(F)cc3)c(SCC(=O)O)nc21,-1.15%
4,Nc1ncnc2c1cnn2C1CC(O)C(CO)O1 (stereo not given),4.49%
5,Cc1ccc(Cc2cnc(NC(=O)/C(C#N)=C/c3ccc(-c4cccc([N+](=O)[O-])c4)o3)s2)cc1,51.2% (active)
6,CCOC(=O)c1cn(CC)c2cc(F)c(F)cc2c1=O,-0.618%
7,CSc1nnc2c(n1)OC(c1ccsc1)N(C(C)=O)c1ccccc1-2 (stereo not given),-0.91%
8,NS(=O)(=O)c1ccc(NC(=O)COC(=O)c2c3c(nc4ccccc24)/C(=C\c2ccc4c(c2)OCO4)CCC3)cc1,54.7% (active)
9,O=C1CC(c2cccc(Cl)c2)CC(O)=C1C=Nc1ccccc1 (stereo not given),-3.63%
10,O=C(CC1C(=O)NCCN1CC(c1ccccc1)c1ccccc1)NCCc1cn[nH]c1 (stereo not given),7.62%
11,NC(c1csc(NC(=O)Nc2ccccc2Oc2ccccc2)n1)c1ccccc1Cl (stereo not given),40.7% (active)
12,O=C1Nc2cc(Cl)c(Cl)cc2N(O)N1c1cc(Cl)cc(Cl)c1,-1.38%
13,O=C(O)CN(Cc1ccco1)S(=O)(=O)c1ccc(F)cc1,-0.327%
14,CCCCc1cc(=O)oc2c(C)c(OCC(=O)N3CCC(C(N)=O)CC3)ccc12,-1.4%
15,CC12CN(Cc3ccccc3)CC(C)(CN(Cc3ccccc3)C1)C2=NO,-2.69%
16,CC1Cc2[nH][nH]c(=O)c2C(C2CC2)O1 (stereo not given),-3.07%
17,CC(=O)N(c1ccc2oc(=O)sc2c1)S(=O)(=O)c1ccc(C)cc1,-4.06%
18,CCC(=O)Nc1ccc2c(c1)nc(CCN1CCN(c3ccccn3)CC1)n2C,-0.459%
19,CCn1c(SCC(=O)Nc2ccc(S(=O)(=O)Nc3onc(C)c3C)cc2)nnc1-c1ccccc1,7.88%
20,O=C(CSc1nc2ccccc2c(=O)[nH]1)Nc1nc(-c2ccc(Br)cc2)cs1,42.3% (active)
21,S=c1[nH]nc(NCCc2ccccc2)s1,6.24%
22,O=C(COC(=O)c1ccccc1)Nc1ccccc1Sc1ccccc1,-7.21%

row,Compound,inhibition
1,COc1ccc(-c2ccc(CN3C(C(C)C)C(=O)N(Cc4cn(CC5CCCCC5)nn4)CCS3(=O)=O)cc2)cn1 (stereo not given),4.8%
2,COC(=O)CC(CC(=O)OC)n1cccc1,-1.87%
3,Cc1ccc(N2CCN(c3ccc([N+](=O)[O-])cn3)CC2)c(C)c1,1.39%
4,Cn1c(CCN2CCCCCC2)nc2cc(NC(=O)Nc3ccccc3)ccc21,31.5% (active)
5,C=CCCC(=O)Nc1nc(C)c(-c2csc(Nc3ccc(Cl)cc3)n2)s1,12.2%
6,CN(C)CCN1CCN(c2cc(-c3cccc(Cl)c3)nc3ccnn23)CC1,-0.61%
7,Cc1cc(C)n2nc(C(=O)Nc3cccc(S(=O)(=O)N4CCOCC4)c3)nc2n1,-1.81%
8,CC(=O)NC1(c2cccc(F)c2)CCN(CC(=O)NC(C)C)CC1,-2.5%
9,O=C(Nc1ccc(S(=O)(=O)Nc2nccs2)cc1)c1cc(-c2ccncc2)nc2ccccc12,52.3% (active)
10,NC(CSC1(c2ccccc2)c2ccccc2-c2ccccc21)C(=O)O (stereo not given),27.6%
11,CC(C)COC(=O)c1ccc(NC(=O)C2C3C=CC(C3)C2C(=O)O)cc1 (stereo not given),3.38%
12,O=C(COC(=O)c1cc(S(=O)(=O)N2CCOCC2)ccc1F)NC1CC1,-7.35%
13,C/C(=N\NC(=O)CNc1cccc2ccccc12)c1ccc(Br)s1,64.5% (active)
14,Cc1ccc(NC2CCCN(C(=O)CCC3(C)CC3)C2)cc1C (stereo not given),-4.9%
15,CCCCC(=O)Nc1nc(C)c(-c2csc(Nc3ccc(Cl)cc3)n2)s1,20.5%
16,CC(=O)Nc1ccc(C(=O)Nc2nc(-c3cc(C)n(Cc4ccccc4)c3C)cs2)cc1,41.8% (active)
17,CC(C)CC1C(=O)N(Cc2cn(CC3CCCCC3)nn2)CCS(=O)(=O)N1Cc1ccc(-c2ccc(Cl)cc2)cc1 (stereo not given),2.74%
18,CC(OC(=O)c1ccccc1N1C(=O)C2C3CCC(C3)C2C1=O)C(=O)c1ccccc1 (stereo not given),-5.61%
19,C[C@H]1CC[C@]2(O[C@@H](CCO)C[C@@H](O)[C@@H]2O)O1,0.758%
